In PubChem BioAssay (NCI):
About 79,000 compounds went through this panel and 15% of them were active in at least one assay; those are over-represented in the sample as a whole. Values without a mark were called inactive. Calls of active or inactive are those of the source. No stated cut-off is given here; in the data, active means growth inhibition above about 70%; inactive means the rest.

Columns and labels:
[1] = NCI Yeast Anticancer Drug Screen. Data for the rad50 strain (AID 155);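 further: 0% = growth of vehicle-only cultures of the same strain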; details: S. cerevisiae rad50 strain growth inhibition, active compounds read high
How it was run: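 DNA repair mutant yeast, compound exposure, growth read-out; inhibition is taken relative to vehicle.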

[2] = NCI Yeast Anticancer Drug Screen. Data for the mec2-1 strain (AID 157); details: S. cerevisiae mec2-1 strain, active compounds read high
How it was run: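 Test agents were screened against the mec2-1 yeast strain, with defined DNA repair or cell cycle alteration. Growth was scored as inhibition against vehicle-only controls.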

[3] = NCI Yeast Anticancer Drug Screen. Data for the sgs1 mgt1 strain (AID 161);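 further: 0% = growth of cultures given vehicle only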; details: S. cerevisiae sgs1 mgt1 strain, active compounds read high
How it was run: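 Test agents were incubated with a DNA-repair-mutant yeast strain. Growth was then read and compared against vehicle-treated controls.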

[4] = NCI Yeast Anticancer Drug Screen. Data for the cln2 rad14 strain (AID 165);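 further: 0% = growth equal to vehicle treated cultures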; details: S. cerevisiae cln2 rad14 strain, active compounds read high
How it was run: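 Growth of compound-exposed yeast (cln2 rad14 genotype) measured and expressed as inhibition relative to vehicle.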

[5] = NCI Yeast Anticancer Drug Screen. Data for the bub3 strain (AID 167); details: S. cerevisiae bub3 mutant strain, active compounds read high
How it was run: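 In this screen, a yeast mutant lacking normal mitotic checkpoint function is challenged with compound. Relative growth versus vehicle gives the inhibition value.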

[6] = NCI Yeast Anticancer Drug Screen. Data for the mlh1 rad18 strain (AID 175); details: S. cerevisiae mlh1 rad18 strain growth inhibition, active compounds read high
How it was run: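 In this whole-cell yeast screen, a strain with altered DNA damage repair is challenged with compound, and its growth is measured against matched vehicle-treated controls.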

[7] = at 5.0 µM (retest, dose inferred, filed as 0.5)
[8] = at 50.0 µM (retest, dose inferred, filed as 5.0)

Structure (SMILES)	growth inhibition [1, 7]	growth inhibition [1, 8]	growth inhibition ([1]; at 50.0 µM)	growth inhibition [2, 7]	growth inhibition [2, 8]	growth inhibition ([2]; at 50.0 µM)	growth inhibition [3, 7]	growth inhibition [3, 8]	growth inhibition ([3]; at 50.0 µM)	growth inhibition [4, 7]	growth inhibition [4, 8]	growth inhibition ([4]; at 50.0 µM)	growth inhibition [5, 7]	growth inhibition [5, 8]	growth inhibition ([5]; at 50.0 µM)	growth inhibition [6, 7]	growth inhibition [6, 8]	growth inhibition ([6]; at 50.0 µM)
C/C=C\c1cc2c(cc1CC#N)OCO2	8%	42%	-21.3%	5%	14%	20.1%	13%	51%	42.5%	12%	78% (active)	5.6%	1%	-2%	8.25%	17%	39%	25.6%
Cc1ccc(C)c([N+](=O)[O-])c1	-2%	11%	51.1%	1%	-2%	17.6%	-1%	-2%	13.8%	1%	1%	-7.1%	-1%	1%	6.25%	0%	12%	28.2%
COC1CC2CCC(C)[C@](O)(O2)C(=O)C(=O)N2CCCCC2C(=O)OC(C(C)CC2CCC(O)C(OC)C2)CC(=O)C(C)C=C(C)C(OC(=O)CCCN2CCCC2)C(OC)C(=O)C(C)CC(C)/C=C/C=C/C=C\1C (some centres not stated)	96% (active)	98% (active)	90% (active)	98% (active)	98% (active)	92.3% (active)	97% (active)	97% (active)	92.9% (active)	91% (active)	96% (active)	88.2% (active)	97% (active)	98% (active)	92% (active)	96% (active)	98% (active)	91.5% (active)
O=[N+]([O-])/C=C/c1cc2c(ccc3ccccc32)[nH]1	61%	98% (active)	82.7% (active)	94% (active)	95% (active)	92.2% (active)	88% (active)	98% (active)	94.5% (active)	37%	92% (active)	93.3% (active)	96% (active)	98% (active)	90.7% (active)	87% (active)	97% (active)	89% (active)
CSC(=Nc1ccc(Cl)cc1)N1CC=Cc2ccccc21	2%	-1%	-1.85%	-13%	12%	5.85%	-15%	23%	43.4%	9%	-4%	42.8%	49%	82% (active)	81.8% (active)	0%	-1%	12.3%
Nc1ccc(Cl)c2cccnc12	11%	92% (active)	97.5% (active)	4%	94% (active)	35.5%	5%	89% (active)	86.7% (active)	0%	46%	87.2% (active)	0%	90% (active)	15.2%	7%	94% (active)	91.9% (active)
CCCCCCCCCCCC(=O)OCCN(CCOC(=O)CCCCCCCCCCC)C(=O)COC(=O)CCCCCCCCCCC	-4%	39%	99.4% (active)	1%	94% (active)	99.7% (active)	3%	92% (active)	99.8% (active)	-2%	81% (active)	99.3% (active)	-2%	60%	60.4%	1%	86% (active)	99.3% (active)
CC(C)OCc1cccc2ccnc(COC(C)C)c12	-20%	53%	20.8%	8%	14%	25.6%	-10%	35%	24.9%	-15%	87% (active)	20.6%	-11%	91% (active)	20.2%	28%	50%	25.1%
COc1ccccc1C1C2=C(COC2=O)OC(C)(C)Oc2cc3c(cc21)OCO3 (configuration not stated)	22%	96% (active)	75.8% (active)	-13%	96% (active)	85.1% (active)	16%	96% (active)	86.3% (active)	35%	95% (active)	87.3% (active)	-22%	97% (active)	89.7% (active)	15%	96% (active)	88% (active)
